# Results reported in article PMC8384837, “Expanding the binding specificity for RNA recognition by a PUF domain”.
# Numbering of substitutions follows the chain as printed.
# Experiments:
# Assay in all cases: yeast three-hybrid, YBZ-1, SC-Leu-His + 0.5 mM 3-AT, 4 days
# Details in all cases: tags: N-Gal4 AD-HA kept; label: inside an RPR1-promoter hybrid RNA with tandem MS2 sites; ssRNA
# PUM1 PUF domain R3-RVR = PUM1 PUF domain R3-RVR (Homo sapiens, UniProt Q14671 828-1176, C935R;R936V;Q939R)
# How it was run: (§1)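 Pumilio-1 PUF domain libraries, randomized at the three base-contacting residues of each repeat, were co-expressed with matching RNA elements from a centromeric plasmid in strain YBZ-1, which carries a LexA–MS2 coat fusion and a HIS3 reporter. Transformants grew for four days on SC-Leu (input) or on SC-Leu-His + 0.5 mM 3-AT (selection), and the repeat regions were PCR-amplified and Illumina-sequenced. The interaction score is the log change in variant frequency from input to selection. That logarithm is base 2, with a pseudocount of 1 where a variant was absent.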
# PUM1 PUF domain R7-KGG = PUM1 PUF domain R7-KGG (Homo sapiens, UniProt Q14671 828-1176, S1079K;N1080G;E1083G)
# How it was run: as §1
# PUM1 PUF domain R7-LPT = PUM1 PUF domain R7-LPT (Homo sapiens, UniProt Q14671 828-1176, S1079L;N1080P;E1083T)
# How it was run: as §1
# PUM1 PUF domain R4-AFP = PUM1 PUF domain R4-AFP (Homo sapiens, UniProt Q14671 828-1176, N971A;H972F;Q975P)
# How it was run: as §1
# PUM1 PUF domain R6-FRL = target: T1, PUM1 PUF domain R6-FRL (Homo sapiens, UniProt Q14671 828-1176, N1043F;Y1044R;Q1047L)
# T1 sequence: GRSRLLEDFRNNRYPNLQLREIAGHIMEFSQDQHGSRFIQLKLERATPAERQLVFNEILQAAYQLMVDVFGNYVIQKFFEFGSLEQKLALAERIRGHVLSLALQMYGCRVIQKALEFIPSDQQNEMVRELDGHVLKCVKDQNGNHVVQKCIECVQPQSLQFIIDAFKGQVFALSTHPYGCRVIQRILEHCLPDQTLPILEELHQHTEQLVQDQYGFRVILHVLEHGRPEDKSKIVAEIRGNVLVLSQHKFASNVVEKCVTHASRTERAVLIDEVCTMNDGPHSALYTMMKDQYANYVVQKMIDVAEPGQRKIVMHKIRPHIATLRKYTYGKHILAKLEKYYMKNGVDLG
# How it was run: as §1
# PUM1 PUF domain R5-KQT = PUM1 PUF domain R5-KQT (Homo sapiens, UniProt Q14671 828-1176, C1007K;R1008Q;Q1011T)
# How it was run: as §1
# PUM1 PUF domain R8-SYR = PUM1 PUF domain R8-SYR (Homo sapiens, UniProt Q14671 828-1176, N1122S;Q1126R)
# How it was run: as §1
# PUM1 PUF domain R3-GWD = PUM1 PUF domain R3-GWD (Homo sapiens, UniProt Q14671 828-1176, C935G;R936W;Q939D)
# How it was run: as §1
# PUM1 PUF domain R6-GWC = target: T2, PUM1 PUF domain R6-GWC (Homo sapiens, UniProt Q14671 828-1176, N1043G;Y1044W;Q1047C)
# T2 sequence: T1 sequence with F216G, R217W, L220C
# How it was run: as §1
# PUM1 PUF domain R4-VNA = PUM1 PUF domain R4-VNA (Homo sapiens, UniProt Q14671 828-1176, N971V;H972N;Q975A)
# How it was run: as §1
# PUM1 PUF domain R6-SWE = target: T3, PUM1 PUF domain R6-SWE (Homo sapiens, UniProt Q14671 828-1176, N1043S;Y1044W;Q1047E)
# T3 sequence: T1 sequence with F216S, R217W, L220E
# How it was run: as §1
# PUM1 PUF domain R1-SRR = PUM1 PUF domain R1-SRR (Homo sapiens, UniProt Q14671 828-1176, Q867R)
# How it was run: as §1
# PUM1 PUF domain R1-GVR = PUM1 PUF domain R1-GVR (Homo sapiens, UniProt Q14671 828-1176, S863G;R864V;Q867R)
# How it was run: as §1
# PUM1 PUF domain R8-RCK = PUM1 PUF domain R8-RCK (Homo sapiens, UniProt Q14671 828-1176, N1122R;Y1123C;Q1126K)
# How it was run: as §1
# PUM1 PUF domain R3-YFE = PUM1 PUF domain R3-YFE (Homo sapiens, UniProt Q14671 828-1176, C935Y;R936F;Q939E)
# How it was run: as §1
# PUM1 PUF domain R5-QGR = PUM1 PUF domain R5-QGR (Homo sapiens, UniProt Q14671 828-1176, C1007Q;R1008G;Q1011R)
# How it was run: as §1
# PUM1 PUF domain R5-ATR = PUM1 PUF domain R5-ATR (Homo sapiens, UniProt Q14671 828-1176, C1007A;R1008T;Q1011R)
# How it was run: as §1
# PUM1 PUF domain R5-DMR = PUM1 PUF domain R5-DMR (Homo sapiens, UniProt Q14671 828-1176, C1007D;R1008M;Q1011R)
# How it was run: as §1
# PUM1 PUF domain R5-KYR = PUM1 PUF domain R5-KYR (Homo sapiens, UniProt Q14671 828-1176, C1007K;R1008Y;Q1011R)
# How it was run: as §1
# PUM1 PUF domain R5-QNG = PUM1 PUF domain R5-QNG (Homo sapiens, UniProt Q14671 828-1176, C1007Q;R1008N;Q1011G)
# How it was run: as §1
# Chain of PUM1 PUF domain R4-AFP (Q14671 828-1176 N971A/H972F/Q975P): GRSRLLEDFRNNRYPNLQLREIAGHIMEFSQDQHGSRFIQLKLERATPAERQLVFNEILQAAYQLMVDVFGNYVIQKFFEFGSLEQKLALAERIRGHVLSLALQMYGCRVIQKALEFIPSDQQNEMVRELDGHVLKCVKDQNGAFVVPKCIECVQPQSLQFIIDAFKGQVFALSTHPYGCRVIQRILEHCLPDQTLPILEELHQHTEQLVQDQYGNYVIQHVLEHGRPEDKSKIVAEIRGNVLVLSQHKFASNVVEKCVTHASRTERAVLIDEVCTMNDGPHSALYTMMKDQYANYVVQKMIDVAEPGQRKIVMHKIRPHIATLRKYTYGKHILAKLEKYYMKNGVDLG
# Chain of PUM1 PUF domain R5-KQT (Q14671 828-1176 C1007K/R1008Q/Q1011T): as the sequence (Q14671 828-1176 N971A/H972F/Q975P) above, with A144N, F145H, P148Q, C180K, R181Q, Q184T counted along it
sequence,measurement,setting,value
GGCUAGAACUAGUGGAUCCCCCGGCGCCCGGCGGCUCGAGCCCGGGUAAGUGUAAUUAGUCUGCAUGCCGCCGGGCGCCAUGCCUGCAGGUCGACUCUAGAAAACAUG,binding signal,PUM1 PUF domain R3-RVR,4.85 log2 enrichment (interaction score)
GGCUAGAACUAGUGGAUCCCCCGGCGCCCGGCGGCUCGAGCCCGGGUAAGUUUAAAUAGUCUGCAUGCCGCCGGGCGCCAUGCCUGCAGGUCGACUCUAGAAAACAUG,binding signal,PUM1 PUF domain R7-KGG,2.69 log2 enrichment (interaction score)
same,binding signal,PUM1 PUF domain R7-LPT,3.22 log2 enrichment (interaction score)
GGCUAGAACUAGUGGAUCCCCCGGCGCCCGGCGGCUCGAGCCCGGGUAAGUGUAAAUAGUCUGCAUGCCGCCGGGCGCCAUGCCUGCAGGUCGACUCUAGAAAACAUG,binding signal,PUM1 PUF domain R4-AFP,3.88 log2 enrichment (interaction score)
same,binding signal,PUM1 PUF domain R6-FRL,2.93 log2 enrichment (interaction score)
same,binding signal,PUM1 PUF domain R5-KQT,2.17 log2 enrichment (interaction score)
same,binding signal,PUM1 PUF domain R8-SYR,4.42 log2 enrichment (interaction score)
same,binding signal,PUM1 PUF domain R3-GWD,5.07 log2 enrichment (interaction score)
same,binding signal,PUM1 PUF domain R6-GWC,2.76 log2 enrichment (interaction score)
GGCUAGAACUAGUGGAUCCCCCGGCGCCCGGCGGCUCGAGCCCGGGUAAGUGUACAUAGUCUGCAUGCCGCCGGGCGCCAUGCCUGCAGGUCGACUCUAGAAAACAUG,binding signal,PUM1 PUF domain R4-AFP,6.13 log2 enrichment (interaction score)
same,binding signal,PUM1 PUF domain R4-VNA,1.65 log2 enrichment (interaction score)
GGCUAGAACUAGUGGAUCCCCCGGCGCCCGGCGGCUCGAGCCCGGGUAAGUGAAAAUAGUCUGCAUGCCGCCGGGCGCCAUGCCUGCAGGUCGACUCUAGAAAACAUG,binding signal,PUM1 PUF domain R6-SWE,4.09 log2 enrichment (interaction score)
GGCUAGAACUAGUGGAUCCCCCGGCGCCCGGCGGCUCGAGCCCGGGUAAGUGUAAAUUGUCUGCAUGCCGCCGGGCGCCAUGCCUGCAGGUCGACUCUAGAAAACAUG,binding signal,PUM1 PUF domain R1-SRR,1.58 log2 enrichment (interaction score)
same,binding signal,PUM1 PUF domain R1-GVR,2.24 log2 enrichment (interaction score)
GGCUAGAACUAGUGGAUCCCCCGGCGCCCGGCGGCUCGAGCCCGGGUAAGUGGAAAUAGUCUGCAUGCCGCCGGGCGCCAUGCCUGCAGGUCGACUCUAGAAAACAUG,binding signal,PUM1 PUF domain R6-SWE,4.47 log2 enrichment (interaction score)
GGCUAGAACUAGUGGAUCCCCCGGCGCCCGGCGGCUCGAGCCCGGGUAAGUGUAAAUCGUCUGCAUGCCGCCGGGCGCCAUGCCUGCAGGUCGACUCUAGAAAACAUG,binding signal,PUM1 PUF domain R1-SRR,3.51 log2 enrichment (interaction score)
same,binding signal,PUM1 PUF domain R1-GVR,3.35 log2 enrichment (interaction score)
GGCUAGAACUAGUGGAUCCCCCGGCGCCCGGCGGCUCGAGCCCGGGUAAGCGUAAAUAGUCUGCAUGCCGCCGGGCGCCAUGCCUGCAGGUCGACUCUAGAAAACAUG,binding signal,PUM1 PUF domain R8-RCK,2.23 log2 enrichment (interaction score)
same,binding signal,PUM1 PUF domain R8-SYR,4.37 log2 enrichment (interaction score)
GGCUAGAACUAGUGGAUCCCCCGGCGCCCGGCGGCUCGAGCCCGGGUAAGUGUAAGUAGUCUGCAUGCCGCCGGGCGCCAUGCCUGCAGGUCGACUCUAGAAAACAUG,binding signal,PUM1 PUF domain R3-RVR,1.73 log2 enrichment (interaction score)
same,binding signal,PUM1 PUF domain R3-YFE,5.72 log2 enrichment (interaction score)
GGCUAGAACUAGUGGAUCCCCCGGCGCCCGGCGGCUCGAGCCCGGGUAAGUGUCAAUAGUCUGCAUGCCGCCGGGCGCCAUGCCUGCAGGUCGACUCUAGAAAACAUG,binding signal,PUM1 PUF domain R5-KQT,4.51 log2 enrichment (interaction score)
same,binding signal,PUM1 PUF domain R5-QGR,3.22 log2 enrichment (interaction score)
same,binding signal,PUM1 PUF domain R5-ATR,3.13 log2 enrichment (interaction score)
same,binding signal,PUM1 PUF domain R5-DMR,3.01 log2 enrichment (interaction score)
same,binding signal,PUM1 PUF domain R5-KYR,2.48 log2 enrichment (interaction score)
GGCUAGAACUAGUGGAUCCCCCGGCGCCCGGCGGCUCGAGCCCGGGUAAGUGUAUAUAGUCUGCAUGCCGCCGGGCGCCAUGCCUGCAGGUCGACUCUAGAAAACAUG,binding signal,PUM1 PUF domain R4-AFP,5 log2 enrichment (interaction score)
same,binding signal,PUM1 PUF domain R4-VNA,3.11 log2 enrichment (interaction score)
GGCUAGAACUAGUGGAUCCCCCGGCGCCCGGCGGCUCGAGCCCGGGUAAGUGUUAAUAGUCUGCAUGCCGCCGGGCGCCAUGCCUGCAGGUCGACUCUAGAAAACAUG,binding signal,PUM1 PUF domain R5-QNG,2.88 log2 enrichment (interaction score)
same,binding signal,PUM1 PUF domain R5-KQT,2.84 log2 enrichment (interaction score)
